{"source": "PubChem BioAssay AID639", "about": "(Emory University Molecular Libraries Screening Center, 2007)", "note": "The whole screen tested about 86,000 compounds, of which about 1,200 (1.4%) were called active. The full list was thinned out, with actives kept by preference. Unmarked numbers belong to inactive results. Cut-off read from the data, not from the text of the source: active = activity above about 200%; inactive = the rest."}
{"molecular_target": "Estrogen receptor (Homo sapiens) (UniProt P03372)", "sequence (P03372 whole entry, looked up, the tested form may be a part)": "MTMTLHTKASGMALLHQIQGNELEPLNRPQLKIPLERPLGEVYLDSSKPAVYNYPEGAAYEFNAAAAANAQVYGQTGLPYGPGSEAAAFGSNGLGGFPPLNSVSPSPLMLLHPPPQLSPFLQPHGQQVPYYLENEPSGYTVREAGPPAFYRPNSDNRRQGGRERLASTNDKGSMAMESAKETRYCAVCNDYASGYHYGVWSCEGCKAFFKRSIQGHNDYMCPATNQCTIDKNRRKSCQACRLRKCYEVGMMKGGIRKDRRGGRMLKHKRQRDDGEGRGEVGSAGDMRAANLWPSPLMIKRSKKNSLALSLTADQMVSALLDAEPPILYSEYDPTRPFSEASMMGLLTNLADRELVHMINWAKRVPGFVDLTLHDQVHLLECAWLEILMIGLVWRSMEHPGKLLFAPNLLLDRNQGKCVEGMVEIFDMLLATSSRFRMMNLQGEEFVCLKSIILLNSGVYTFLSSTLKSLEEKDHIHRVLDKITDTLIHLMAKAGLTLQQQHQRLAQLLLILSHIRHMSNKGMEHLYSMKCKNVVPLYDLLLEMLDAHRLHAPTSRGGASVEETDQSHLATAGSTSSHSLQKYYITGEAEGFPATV", "assay": "enhancers of ERα–SRC-1 coactivator binding, primary screen, biochemical, TR-FRET, ERα LBD, low estradiol (AID 639);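 note: binding measured in presence of low estradiol as agonist stimulus; 0% = peptide alone without receptor and 100% = receptor with peptide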", "conditions": "TR-FRET ERalpha-LBD/SRC-Cy5 coactivator binding, 2 h; at 25.6 µM; stronger effect = higher value; 100 = basal binding, no effect"}
{"compound": "Cc1cc(NC(=O)CCC(=O)N(CC(=O)NCC2CCCO2)c2ccccc2C)no1", "note": "(configuration not stated)", "coactivator binding (% of control)": "101%"}
{"compound": "O=C(NCCCN1CCCCCC1)C1CC(=O)N(C2CCCC2)C1", "note": "(configuration not stated)", "coactivator binding (% of control)": "688% [fluorescence artefact?] (active)"}
{"compound": "Cc1nc(N2CCN(c3ncccn3)CC2)c2oc3ccccc3c2n1", "coactivator binding (% of control)": "207% [fluorescence artefact?] (active)"}
{"compound": "Cc1cccc(C)c1NC(=O)CSc1nnc(-c2ccccc2)n1Cc1ccc2c(c1)OCO2", "coactivator binding (% of control)": "98.5%"}
{"compound": "COc1ccc(S(=O)(=O)N2CCOCC2)cc1C(=O)Nc1nc2ccccc2s1", "coactivator binding (% of control)": "206% [fluorescence artefact?] (active)"}
{"compound": "COc1ccc(-c2nnc(SCC(=O)c3ccc4c(c3)OCCO4)o2)cc1", "coactivator binding (% of control)": "335% [fluorescence artefact?] (active)"}
{"compound": "CNC(=S)N1N=C(c2ccccc2)CC1c1ccc(Br)cc1", "note": "(configuration not stated)", "coactivator binding (% of control)": "171%"}
{"compound": "CC(NC(=O)C1CCC(CNc2c(N3CCOCC3)c(=O)c2=O)CC1)c1ccccc1", "note": "(configuration not stated)", "coactivator binding (% of control)": "98.1%"}
{"compound": "Cc1cccc2cc(C#N)c(N3CCCC3)nc12", "coactivator binding (% of control)": "109%"}
{"compound": "O=C(NCCCN1CCCCCC1)c1ccc(N2CCCC2=O)cc1", "coactivator binding (% of control)": "588% [fluorescence artefact?] (active)"}
{"compound": "CC1Cc2ccccc2N1C(=O)CSc1nnc(-c2ccc(S(=O)(=O)N3CCCCC3)cc2)o1", "note": "(configuration not stated)", "coactivator binding (% of control)": "304% (active)"}
{"compound": "CCOc1cc2[nH]c(=S)n(Cc3ccc(C(=O)NCCOC)cc3)c(=O)c2cc1OCC", "coactivator binding (% of control)": "163%"}
{"compound": "O=C(Nc1nc2cc3c(cc2s1)OCCO3)c1cccc(S(=O)(=O)N2CCOCC2)c1", "coactivator binding (% of control)": "122%"}
{"compound": "COc1ccc(C2CC(c3cccs3)=Nc3ccccc3S2)cc1OC", "note": "(configuration not stated)", "coactivator binding (% of control)": "94.7%"}
{"compound": "CCOc1ccc2cc(C#N)c(SCC(=O)OC)nc2c1", "coactivator binding (% of control)": "260% [fluorescence artefact?] (active)"}
{"compound": "CCOc1cccc(NC(=O)Cn2nc(-c3ccc4c(c3)OCCO4)ccc2=O)c1", "coactivator binding (% of control)": "214% (active)"}
{"compound": "COc1ccccc1N1CC(O)=C(c2nc3ccccc3s2)C1=N", "coactivator binding (% of control)": "87.9%"}
{"compound": "N=c1c2c3c(sc2nc2n1CCCCC2)CCCC3", "coactivator binding (% of control)": "113%"}
{"compound": "OC(COc1ccc2ccccc2c1)Cn1cncn1", "note": "(configuration not stated)", "coactivator binding (% of control)": "100%"}
{"compound": "Cc1cccc(S(=O)(=O)CC(=O)Nc2nc(-c3ccccc3)cs2)c1", "coactivator binding (% of control)": "103%"}
{"compound": "CCn1c(Cc2ccccc2)nnc1SCC(=O)Nc1ccccc1", "coactivator binding (% of control)": "122%"}
{"compound": "COc1ccc(OC)c(C(=O)CSc2nnc(-c3cccs3)o2)c1", "coactivator binding (% of control)": "125%"}
{"compound": "Nn1c(Cc2cccc3ccccc23)nnc1SCC(=O)N1CC(=O)Nc2ccccc21", "coactivator binding (% of control)": "63.7%"}
{"compound": "COC(=O)C(C(=O)Nc1cccc(C)n1)C1CCCCCC1", "note": "(configuration not stated)", "coactivator binding (% of control)": "76.6%"}
{"compound": "Cc1ccc(S(=O)(=O)Oc2ccc(/C=N/NC(=O)c3c(Cl)cnn3C)cc2)cc1", "coactivator binding (% of control)": "106%"}
{"compound": "COc1ccc(NC(=O)CSc2nnc(-c3cccs3)n2Cc2ccco2)cc1OC", "coactivator binding (% of control)": "95.3%"}
{"compound": "CCOc1ccc(CNC(=O)C2CCC(=O)N2C2CCCC2)cc1OC", "note": "(configuration not stated)", "coactivator binding (% of control)": "131%"}
{"compound": "CC(Oc1ccc(Cl)cc1)C(=O)OCC(=O)Nc1ncc(Cl)cc1Cl", "note": "(configuration not stated)", "coactivator binding (% of control)": "103%"}
{"compound": "CCOc1nc(-c2ccc(OC)cc2)ccc1-c1noc(-c2cc(OC)c(OC)c(OC)c2)n1", "coactivator binding (% of control)": "239% (active)"}
{"compound": "COCCn1c(=S)[nH]c2cc(C(=O)NCCc3ccc(OC)c(OC)c3)ccc2c1=O", "coactivator binding (% of control)": "179%"}
{"compound": "CCN(CC)C(=O)CSc1nnc(-c2cccc(OC)c2)o1", "coactivator binding (% of control)": "105%"}
{"compound": "O=C(CO/N=C/c1ccccc1O)NNC(=O)c1ccccc1Cl", "coactivator binding (% of control)": "102%"}
{"compound": "CCOc1cc(-c2cc(-c3ccc(OC)cc3)nc(N)c2C#N)ccc1O", "coactivator binding (% of control)": "146%"}
{"compound": "C/C(=N\\NS(=O)(=O)c1ccc(Br)cc1)c1cccs1", "coactivator binding (% of control)": "101%"}
{"compound": "COC(=O)c1ccccc1NC(=O)Cc1ccccc1OC", "coactivator binding (% of control)": "120%"}
{"compound": "Fc1ccc(-c2ccc(-c3nn4c(-c5ccco5)nnc4s3)o2)cc1", "coactivator binding (% of control)": "84.9%"}
{"compound": "O=c1c2ccccc2nc2n1C1(CCCCC1)Cc1ccccc1-2", "coactivator binding (% of control)": "109%"}
{"compound": "CC(C)c1nc2oc3c(N4CCN(C)CC4)ncnc3c2c2c1CCC2", "coactivator binding (% of control)": "373% [fluorescence artefact?] (active)"}
{"compound": "CN(C)c1ccnc2sc3c(=O)n(-c4ccc(Cl)cc4)cnc3c12", "coactivator binding (% of control)": "162%"}
{"compound": "CCOc1ccc(C(=O)NCCCN2CCCC2=O)cc1", "coactivator binding (% of control)": "96%"}
{"compound": "CCN1C(=O)/C(=C\\N2CCOCC2)SC1=S", "coactivator binding (% of control)": "93%"}
{"compound": "CCC(=O)Nc1nc2ccccc2n1Cc1ccccc1C", "coactivator binding (% of control)": "117%"}
{"compound": "O=C(NCc1ccco1)c1cccn2c(=O)c3cc(Br)ccc3nc12", "coactivator binding (% of control)": "232% [fluorescence artefact?] (active)"}
{"compound": "CC(=O)c1cccc(NC(=O)C2CCCN2S(=O)(=O)c2cccc3nsnc23)c1", "note": "(configuration not stated)", "coactivator binding (% of control)": "87.3%"}
{"compound": "Nn1cnnc1N/N=C/c1cc([N+](=O)[O-])c(Cl)cc1Cl", "coactivator binding (% of control)": "600% [fluorescence artefact?] (active)"}
{"compound": "CC1(C)C2CCC13CS(=O)(=O)NC3C2", "note": "(configuration not stated)", "coactivator binding (% of control)": "96.5%"}
{"compound": "CC(C)C(OC(=O)c1cccs1)C(=O)NC1CCCCC1", "note": "(configuration not stated)", "coactivator binding (% of control)": "115%"}
{"compound": "Cc1cc(C)n(-c2nc(SCC(=O)N3CCCC3)c3c4c(sc3n2)CCCC4)n1", "coactivator binding (% of control)": "93.8%"}
{"compound": "CCOc1cccc(NC(=O)CC#N)c1", "coactivator binding (% of control)": "101%"}
{"compound": "CCCCC(C(=O)OCC(=O)c1ccc(OC)cc1)N1C(=O)c2ccccc2C1=O", "note": "(configuration not stated)", "coactivator binding (% of control)": "97.8%"}
{"compound": "O=C(Cn1cnc2ccccc2c1=O)NCC1COc2ccccc2O1", "note": "(configuration not stated)", "coactivator binding (% of control)": "104%"}
{"compound": "Cc1nc(NC(=O)CN(C)S(=O)(=O)c2ccc(Cl)cc2)sc1C", "coactivator binding (% of control)": "105%"}
{"compound": "COc1ccc(N2CCN(Cc3ccc(Br)s3)CC2)cc1", "coactivator binding (% of control)": "108%"}
{"compound": "CCOc1ccc(-c2nnn(CC(=O)N3CCN(c4ccc(OC)cc4)CC3)n2)cc1OCC", "coactivator binding (% of control)": "87.8%"}
{"compound": "O=C(Nc1ccc(Br)cc1)c1cccc(NC(=O)C2C3CC4OC(=O)C2C4C3)c1", "note": "(configuration not stated)", "coactivator binding (% of control)": "115%"}
{"compound": "COc1ccc(CC(=O)Nc2ccc(-c3nnc(-c4ccc(C)cc4)o3)cc2)cc1", "coactivator binding (% of control)": "359% [fluorescence artefact?] (active)"}
{"compound": "CC1Cc2ccccc2N1C(=O)CSc1nc2ccccc2o1", "note": "(configuration not stated)", "coactivator binding (% of control)": "111%"}
{"compound": "CSc1nc(N)c(C#N)c(-c2ccccc2Cl)c1C#N", "coactivator binding (% of control)": "214% [fluorescence artefact?] (active)"}
{"compound": "CCN(CC)C(=O)CSc1ncnc2c1cnn2-c1ccccc1", "coactivator binding (% of control)": "117%"}
{"compound": "CC(C)c1nc(-c2ccccn2)no1", "coactivator binding (% of control)": "105%"}
{"compound": "CCOC(=O)c1cc2cc(-c3c(C(=O)OCC)oc4cc(O)cc(O)c4c3=O)ccc2o1", "coactivator binding (% of control)": "72.5%"}
{"compound": "CCOC(=O)Cc1csc(NC(=O)CSc2nnc(-c3cccnc3)n2Cc2ccco2)n1", "coactivator binding (% of control)": "114%"}
{"compound": "N#CCSc1nc2ccccc2c(=O)n1-c1ccccc1", "coactivator binding (% of control)": "100%"}
{"compound": "CCOCc1nnc(NC(=O)CSc2ccc(C)cc2)s1", "coactivator binding (% of control)": "102%"}
{"compound": "Cc1cccc(-n2nc3c(c2NC(=O)c2ccc(Br)o2)CSC3)c1C", "coactivator binding (% of control)": "129%"}
{"compound": "Cc1cc(Cl)c(S(=O)(=O)N(C)C)cc1OCC(N)=O", "coactivator binding (% of control)": "103%"}
{"compound": "CSc1ccc(-c2c(C#N)c(N)nc3c2c(C)nn3-c2ccccc2)cc1", "coactivator binding (% of control)": "210% [fluorescence artefact?] (active)"}
{"compound": "O=C(Cn1nnc(-c2ccc(CN3CCOCC3)cc2)n1)NC1CCCCC1", "coactivator binding (% of control)": "123%"}
{"compound": "Cn1c(SCC(=O)N2CCCc3ccccc32)nc2ccccc2c1=O", "coactivator binding (% of control)": "84.1%"}
{"compound": "c1ccc(CCn2nnnc2CN2CCN(C3CCCC3)CC2)cc1", "coactivator binding (% of control)": "110%"}
{"compound": "Cc1cccc(OCCCC(=O)Nc2ccc(S(=O)(=O)N3CCCC3)cc2)c1", "coactivator binding (% of control)": "94.6%"}
{"compound": "CC(=O)Oc1ccc(NC(=O)CCC2CCCCC2)c(C(=O)O)c1", "coactivator binding (% of control)": "105%"}
{"compound": "CCSc1nnc(NC(=O)c2ccc(C)cc2)s1", "coactivator binding (% of control)": "95.5%"}
{"compound": "CS(=O)(=O)N(CC(=O)N1CCN(c2cccc(Cl)c2)CC1)c1ccccc1", "coactivator binding (% of control)": "118%"}
{"compound": "C/C(O)=C\\c1nc(=O)c2c(C)cc(C)nc2n1-c1ccccc1", "coactivator binding (% of control)": "297% [fluorescence artefact?] (active)"}
{"compound": "Cc1cccc(C(=O)Nc2ccccc2N2CCN(c3ccc(F)cc3)CC2)c1", "coactivator binding (% of control)": "97.2%"}
{"compound": "O=S(=O)(NCCNS(=O)(=O)c1ccccc1)c1ccccc1", "coactivator binding (% of control)": "108%"}
